# Screening data (PubChem)
# miR-122 inh: raises miR-122 sensor activity in Huh7 cells; AID 623901; Huh7 psiCHECK-miR122 Renilla luciferase sensor, 48 h; hit rate 0.14% among 340,000; activation, % at 12.5 µM;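 active means mean activation of 30% or more, with every replicate also reaching 30%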;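 further: 0% = median of neutral control wells and 100% = median of positive control wells; higher luciferase signal means stronger suppression of miR-122 activity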
# Starred values were filed as active, the others as inactive. The full list was thinned out, with hits kept by preference.
SMILES,miR-122 inh
Cc1ccc(-c2cnc3c(c2)C(=O)N([C@@H](C)CO)C[C@H](C)[C@H](CN(C)C(=O)Cc2cccnc2)O3)cc1,10
C[C@H](CO)N1C[C@H](C)[C@H](CN(C)CC2CCOCC2)Oc2ncc(-c3cncnc3)cc2C1=O,-1
C[C@@H]1CN([C@H](C)CO)C(=O)c2cc(C#Cc3ccccc3)cnc2O[C@H]1CN(C)Cc1ccccn1,-2
CC(=O)N(C)C[C@H]1Oc2cc(/C=C/c3ccccc3)ccc2S(=O)(=O)N([C@H](C)CO)C[C@@H]1C,6
CO[C@@H]1CN(C)C(=O)c2ccc(NC(=O)C3CCC3)cc2OC[C@@H](C)NC[C@@H]1C,0
C[C@H](CO)N1C[C@H](C)[C@H](CN(C)C(=O)C2CC2)Oc2ncc(C#Cc3cccc(F)c3)cc2C1=O,-13
C[C@H](CO)N1C[C@H](C)[C@@H](CN(C)C(=O)c2ccccc2)Oc2cc(-c3cccc(C#N)c3)ccc2S1(=O)=O,-9
COc1cccc(NC(=O)N(C)C[C@@H]2Oc3ncc(C#Cc4ccccc4)cc3C(=O)N([C@@H](C)CO)C[C@@H]2C)c1,-2
Cc1ccc(C(=O)C2=C(O)C(=O)N(CCCN3CCOCC3)C23C(=O)N(C)c2ccccc23)o1 (stereo not drawn),32*
COCC(=O)N(C)C[C@@H]1Oc2cc(-c3cccc(F)c3)ccc2S(=O)(=O)N([C@@H](C)CO)C[C@@H]1C,2
CC(C)NC(=O)N(C)C[C@H]1Oc2cc(-c3ccccc3)ccc2S(=O)(=O)N([C@H](C)CO)C[C@@H]1C,-12
CCNC(=O)Nc1ccc2c(c1)C(=O)N(C)[C@H]1CC[C@H](CC(=O)Nc3ccccc3F)O[C@@H]1CO2,53*
Cc1cccc(NC(=O)Nc2ccc3c(c2)C(=O)N(C)[C@H]2CC[C@@H](CC(=O)NCc4ccccc4Cl)O[C@H]2CO3)c1,37*
CCCNC(=O)N(C)C[C@H]1Oc2cc(C#Cc3cccc(F)c3)ccc2S(=O)(=O)N([C@H](C)CO)C[C@H]1C,3
C[C@H](CO)N1C[C@H](C)[C@H](CN(C)C(=O)Nc2ccccc2)Oc2cc(-c3cccc(C(=O)N(C)C)c3)ccc2S1(=O)=O,4
CCCNC(=O)N(C)C[C@@H]1Oc2ncc(/C=C/c3ccccc3)cc2C(=O)N([C@H](C)CO)C[C@@H]1C,5
CCCN1C[C@H](C)[C@H](OC)CN(C)C(=O)c2ccc(NS(C)(=O)=O)cc2OC[C@@H]1C,0
COc1ccccc1C#Cc1ccc2c(c1)O[C@@H](CN(C)Cc1ccncc1)[C@H](C)CN([C@H](C)CO)S2(=O)=O,7
CCNC(=O)C[C@@H]1CC[C@@H]2[C@@H](COc3ccc(NC(=O)c4ccccc4)cc3C(=O)N2C)O1,42*
C[C@@H]1CN([C@@H](C)CO)S(=O)(=O)c2ccc(C#Cc3ccccc3F)cc2O[C@@H]1CN(C)C(=O)Cc1ccncc1,57*
COc1cccc(NC(=O)N(C)C[C@H]2Oc3cc(-c4cccc(C(=O)N(C)C)c4)ccc3S(=O)(=O)N([C@H](C)CO)C[C@H]2C)c1,-5
CC(C)CC#Cc1cnc2c(c1)C(=O)N([C@H](C)CO)C[C@@H](C)[C@H](CN(C)C(=O)Nc1cccc(F)c1)O2,-7
CCCNC(=O)N(C)C[C@@H]1Oc2ncc(C#CC(C)C)cc2C(=O)N([C@@H](C)CO)C[C@H]1C,4
CC(C)CC#Cc1cnc2c(c1)C(=O)N([C@@H](C)CO)C[C@H](C)[C@@H](CN(C)CC1CCOCC1)O2,2
COCC(=O)N1[C@@H](CO)[C@@H]2c3ccccc3N(C(=O)c3cccnc3)C[C@@H]21,42*
SMILES,miR-122 inh
COc1ccc(C(C)(C)C)cc1NS(=O)(=O)c1cccc2cccnc12,-117
C[C@H]1CN([C@@H](C)CO)C(=O)c2cc(C#CC3(O)CCCC3)cnc2O[C@@H]1CN(C)C(=O)CN(C)C,4
CCCNC(=O)Nc1ccc2c(c1)C(=O)N(C)[C@@H]1CC[C@H](CC(=O)NCC3CCCCC3)O[C@H]1CO2,33*
CCCNC(=O)N(C)C[C@@H]1Oc2ncc(C#CCC(C)C)cc2C(=O)N([C@H](C)CO)C[C@H]1C,7
N/C(Cc1cccc2ccccc12)=N\OC(=O)c1ccc2c(c1)OCO2,-103
CCCNC(=O)N(C)C[C@@H]1Oc2cc(C#Cc3cccc(F)c3)ccc2S(=O)(=O)N([C@H](C)CO)C[C@@H]1C,-5
C[C@H](CO)N1C[C@H](C)[C@H](CN(C)C(=O)Nc2ccccc2)Oc2ncc(C#Cc3ccc(F)cc3)cc2C1=O,-8
CCOc1ccc(NS(=O)(=O)c2ccc(NC(=S)NC(=O)CC(C)C)cc2)cc1,-166
CC(C)NC(=O)N(C)C[C@H]1Oc2cc(-c3ccccc3)ccc2S(=O)(=O)N([C@@H](C)CO)C[C@H]1C,4
C[C@@H]1CN([C@@H](C)CO)C(=O)c2cc(-c3cccc(F)c3)cnc2O[C@@H]1CN(C)Cc1cncnc1,-43
COc1cccc(-c2ccc3c(c2)O[C@@H](CN(C)CC2CC2)[C@@H](C)CN([C@@H](C)CO)S3(=O)=O)c1,4
